Experimental data from the supplement of paper PMC11732987, “Enantioselective OTUD7B fragment discovery through chemoproteomics screening and high-throughput optimisation” (Communications Chemistry, 2025).

What was measured:
Test in all cases: log2 ratio of Biotin-Ahx-Ub-VS probe labelling (fragment/DMSO); higher = less target engagement (more negative = stronger competition), active = hit call of the paper (q ≤ 0.05, log2 ratio ≤ -1)
Details in all cases: compound concentration: 200 uM; treatment time: 3 h
[1] = target: USP34 (UniProt Q70CQ2)
Sequence of USP34 (Q70CQ2 whole entry, the tested form may be a part): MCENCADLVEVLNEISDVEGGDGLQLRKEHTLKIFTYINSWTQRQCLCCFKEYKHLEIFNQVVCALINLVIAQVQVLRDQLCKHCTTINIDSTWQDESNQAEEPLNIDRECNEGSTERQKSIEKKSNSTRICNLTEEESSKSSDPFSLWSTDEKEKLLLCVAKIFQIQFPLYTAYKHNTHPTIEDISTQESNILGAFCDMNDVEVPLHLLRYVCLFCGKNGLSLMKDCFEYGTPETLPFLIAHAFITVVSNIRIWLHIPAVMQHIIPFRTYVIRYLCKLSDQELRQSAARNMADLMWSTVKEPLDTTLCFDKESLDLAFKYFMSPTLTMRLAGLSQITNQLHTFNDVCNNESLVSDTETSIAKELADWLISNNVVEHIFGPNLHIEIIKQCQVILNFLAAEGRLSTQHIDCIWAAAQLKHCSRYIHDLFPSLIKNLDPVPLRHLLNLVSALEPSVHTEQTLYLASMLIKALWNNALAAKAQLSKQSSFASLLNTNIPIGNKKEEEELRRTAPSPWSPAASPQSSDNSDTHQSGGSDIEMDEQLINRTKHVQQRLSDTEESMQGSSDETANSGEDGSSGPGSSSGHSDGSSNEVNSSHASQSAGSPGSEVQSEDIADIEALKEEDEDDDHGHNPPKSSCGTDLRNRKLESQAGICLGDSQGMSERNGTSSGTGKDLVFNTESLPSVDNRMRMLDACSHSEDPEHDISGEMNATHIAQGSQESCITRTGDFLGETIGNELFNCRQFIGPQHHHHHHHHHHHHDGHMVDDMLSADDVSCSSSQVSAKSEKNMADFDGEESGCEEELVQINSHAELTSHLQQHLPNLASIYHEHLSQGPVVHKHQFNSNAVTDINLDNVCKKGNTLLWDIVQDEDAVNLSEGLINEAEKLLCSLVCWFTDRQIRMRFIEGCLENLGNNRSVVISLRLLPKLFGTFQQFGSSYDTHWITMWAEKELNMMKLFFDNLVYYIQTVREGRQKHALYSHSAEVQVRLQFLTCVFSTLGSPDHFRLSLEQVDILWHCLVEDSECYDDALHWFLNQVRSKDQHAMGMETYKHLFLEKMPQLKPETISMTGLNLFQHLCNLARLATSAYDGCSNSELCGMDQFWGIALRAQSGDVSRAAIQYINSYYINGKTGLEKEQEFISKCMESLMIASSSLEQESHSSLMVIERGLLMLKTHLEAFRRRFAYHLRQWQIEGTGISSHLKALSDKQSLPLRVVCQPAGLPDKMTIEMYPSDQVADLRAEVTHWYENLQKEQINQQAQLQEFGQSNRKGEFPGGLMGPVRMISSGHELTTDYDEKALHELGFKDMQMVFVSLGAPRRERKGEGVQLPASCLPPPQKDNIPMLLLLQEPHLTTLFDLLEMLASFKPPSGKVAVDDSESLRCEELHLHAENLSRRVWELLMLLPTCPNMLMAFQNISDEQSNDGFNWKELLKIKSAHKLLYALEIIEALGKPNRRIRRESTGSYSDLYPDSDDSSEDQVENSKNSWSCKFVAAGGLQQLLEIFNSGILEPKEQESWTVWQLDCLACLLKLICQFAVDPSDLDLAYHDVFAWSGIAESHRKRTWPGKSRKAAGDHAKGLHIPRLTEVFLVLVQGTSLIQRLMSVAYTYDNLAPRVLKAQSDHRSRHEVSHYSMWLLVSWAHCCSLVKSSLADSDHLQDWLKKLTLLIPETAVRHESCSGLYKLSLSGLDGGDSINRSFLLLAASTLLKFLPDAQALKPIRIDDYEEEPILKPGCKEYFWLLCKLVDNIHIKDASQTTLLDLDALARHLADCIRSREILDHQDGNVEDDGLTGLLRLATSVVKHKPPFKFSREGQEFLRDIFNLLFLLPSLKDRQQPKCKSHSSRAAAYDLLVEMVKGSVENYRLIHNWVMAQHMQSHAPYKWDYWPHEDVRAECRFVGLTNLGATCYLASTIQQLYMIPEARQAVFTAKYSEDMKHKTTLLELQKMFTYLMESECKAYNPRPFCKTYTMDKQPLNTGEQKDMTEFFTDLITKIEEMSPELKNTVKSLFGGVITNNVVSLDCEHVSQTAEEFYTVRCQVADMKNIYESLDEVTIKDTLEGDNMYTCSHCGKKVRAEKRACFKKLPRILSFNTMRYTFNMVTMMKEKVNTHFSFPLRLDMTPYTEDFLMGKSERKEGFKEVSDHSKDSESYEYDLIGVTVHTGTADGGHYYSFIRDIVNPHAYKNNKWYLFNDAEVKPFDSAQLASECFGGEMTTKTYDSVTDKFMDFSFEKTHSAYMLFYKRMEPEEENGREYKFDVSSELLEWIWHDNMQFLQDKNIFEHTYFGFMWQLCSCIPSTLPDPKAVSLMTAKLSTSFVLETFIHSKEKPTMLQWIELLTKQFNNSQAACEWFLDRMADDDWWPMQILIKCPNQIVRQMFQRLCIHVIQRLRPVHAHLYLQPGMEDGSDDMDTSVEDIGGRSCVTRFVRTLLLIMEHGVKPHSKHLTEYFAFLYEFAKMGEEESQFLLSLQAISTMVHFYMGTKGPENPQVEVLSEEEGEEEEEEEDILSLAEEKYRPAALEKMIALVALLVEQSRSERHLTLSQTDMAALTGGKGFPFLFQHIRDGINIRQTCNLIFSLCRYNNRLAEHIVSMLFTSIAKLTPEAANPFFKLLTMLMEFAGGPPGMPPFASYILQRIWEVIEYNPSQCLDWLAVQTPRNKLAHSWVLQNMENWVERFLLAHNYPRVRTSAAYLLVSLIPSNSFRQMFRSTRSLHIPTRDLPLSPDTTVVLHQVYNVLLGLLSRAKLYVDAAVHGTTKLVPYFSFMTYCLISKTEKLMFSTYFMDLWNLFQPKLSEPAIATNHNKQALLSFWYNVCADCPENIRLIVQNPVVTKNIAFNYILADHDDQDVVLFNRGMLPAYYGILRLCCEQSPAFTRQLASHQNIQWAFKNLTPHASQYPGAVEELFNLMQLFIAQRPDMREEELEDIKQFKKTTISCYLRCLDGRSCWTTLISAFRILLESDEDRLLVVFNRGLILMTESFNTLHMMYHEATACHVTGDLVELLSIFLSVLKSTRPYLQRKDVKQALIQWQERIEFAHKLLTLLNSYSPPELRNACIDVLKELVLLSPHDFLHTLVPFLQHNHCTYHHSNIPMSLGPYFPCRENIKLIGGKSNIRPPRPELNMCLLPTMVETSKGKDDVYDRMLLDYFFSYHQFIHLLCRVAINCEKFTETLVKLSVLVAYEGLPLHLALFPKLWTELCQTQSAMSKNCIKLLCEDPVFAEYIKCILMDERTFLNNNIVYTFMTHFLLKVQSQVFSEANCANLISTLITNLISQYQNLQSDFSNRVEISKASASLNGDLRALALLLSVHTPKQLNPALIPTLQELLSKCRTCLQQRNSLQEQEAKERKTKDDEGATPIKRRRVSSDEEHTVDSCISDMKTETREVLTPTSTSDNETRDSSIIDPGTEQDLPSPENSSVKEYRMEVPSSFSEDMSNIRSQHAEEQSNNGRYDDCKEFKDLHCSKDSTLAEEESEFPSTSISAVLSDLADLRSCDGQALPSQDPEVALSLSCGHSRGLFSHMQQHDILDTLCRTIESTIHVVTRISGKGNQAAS
In short: (§1)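 The table lists average log2 ratios of fragment over vehicle, from an unpaired t-test on global-median-normalised Spectronaut label-free quantities. Proteins with ≥2 unique peptides were used. Samples were HEK293T lysate (495 µg) treated in triplicate with fragment at 200 µM or vehicle for 3 h, then with Biotin-Ahx-Ub-VS (0.5 µM final) for 1 h, with labelled DUBs NeutrAvidin-enriched and run by diaPASEF LC-MS/MS.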

[2] = target: T1, USP36 (UniProt Q9P275)
T1 sequence (whole entry): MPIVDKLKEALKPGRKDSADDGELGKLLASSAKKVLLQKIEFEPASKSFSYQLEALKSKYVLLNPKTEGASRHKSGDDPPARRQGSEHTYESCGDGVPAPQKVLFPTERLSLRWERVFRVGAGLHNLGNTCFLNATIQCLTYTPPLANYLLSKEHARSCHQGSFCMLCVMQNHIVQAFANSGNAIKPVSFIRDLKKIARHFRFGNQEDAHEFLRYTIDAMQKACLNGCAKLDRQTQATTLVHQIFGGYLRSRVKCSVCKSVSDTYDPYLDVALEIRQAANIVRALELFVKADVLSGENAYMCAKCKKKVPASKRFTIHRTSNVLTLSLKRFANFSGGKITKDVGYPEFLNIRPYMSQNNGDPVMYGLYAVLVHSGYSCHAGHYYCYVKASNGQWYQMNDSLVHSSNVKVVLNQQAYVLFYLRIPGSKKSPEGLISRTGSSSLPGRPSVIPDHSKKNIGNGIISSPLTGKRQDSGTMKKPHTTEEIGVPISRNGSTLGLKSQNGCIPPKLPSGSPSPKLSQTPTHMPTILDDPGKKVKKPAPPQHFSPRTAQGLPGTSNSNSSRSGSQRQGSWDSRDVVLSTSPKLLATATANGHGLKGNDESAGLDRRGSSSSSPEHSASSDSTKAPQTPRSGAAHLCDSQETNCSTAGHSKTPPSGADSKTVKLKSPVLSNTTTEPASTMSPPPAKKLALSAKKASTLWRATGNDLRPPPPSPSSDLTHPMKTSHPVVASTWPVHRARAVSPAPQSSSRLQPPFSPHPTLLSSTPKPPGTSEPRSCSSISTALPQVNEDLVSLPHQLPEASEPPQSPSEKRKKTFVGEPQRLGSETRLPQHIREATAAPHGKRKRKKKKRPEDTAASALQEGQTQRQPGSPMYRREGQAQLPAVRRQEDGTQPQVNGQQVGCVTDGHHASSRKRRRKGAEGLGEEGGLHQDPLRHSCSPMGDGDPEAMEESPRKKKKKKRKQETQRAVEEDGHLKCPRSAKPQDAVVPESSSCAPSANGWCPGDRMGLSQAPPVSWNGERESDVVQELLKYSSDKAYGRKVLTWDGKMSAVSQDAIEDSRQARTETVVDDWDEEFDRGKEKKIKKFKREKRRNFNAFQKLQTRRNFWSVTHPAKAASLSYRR
In short: as §1

[3] = target: T2, USP38 (UniProt Q8NB14)
T2 sequence (whole entry): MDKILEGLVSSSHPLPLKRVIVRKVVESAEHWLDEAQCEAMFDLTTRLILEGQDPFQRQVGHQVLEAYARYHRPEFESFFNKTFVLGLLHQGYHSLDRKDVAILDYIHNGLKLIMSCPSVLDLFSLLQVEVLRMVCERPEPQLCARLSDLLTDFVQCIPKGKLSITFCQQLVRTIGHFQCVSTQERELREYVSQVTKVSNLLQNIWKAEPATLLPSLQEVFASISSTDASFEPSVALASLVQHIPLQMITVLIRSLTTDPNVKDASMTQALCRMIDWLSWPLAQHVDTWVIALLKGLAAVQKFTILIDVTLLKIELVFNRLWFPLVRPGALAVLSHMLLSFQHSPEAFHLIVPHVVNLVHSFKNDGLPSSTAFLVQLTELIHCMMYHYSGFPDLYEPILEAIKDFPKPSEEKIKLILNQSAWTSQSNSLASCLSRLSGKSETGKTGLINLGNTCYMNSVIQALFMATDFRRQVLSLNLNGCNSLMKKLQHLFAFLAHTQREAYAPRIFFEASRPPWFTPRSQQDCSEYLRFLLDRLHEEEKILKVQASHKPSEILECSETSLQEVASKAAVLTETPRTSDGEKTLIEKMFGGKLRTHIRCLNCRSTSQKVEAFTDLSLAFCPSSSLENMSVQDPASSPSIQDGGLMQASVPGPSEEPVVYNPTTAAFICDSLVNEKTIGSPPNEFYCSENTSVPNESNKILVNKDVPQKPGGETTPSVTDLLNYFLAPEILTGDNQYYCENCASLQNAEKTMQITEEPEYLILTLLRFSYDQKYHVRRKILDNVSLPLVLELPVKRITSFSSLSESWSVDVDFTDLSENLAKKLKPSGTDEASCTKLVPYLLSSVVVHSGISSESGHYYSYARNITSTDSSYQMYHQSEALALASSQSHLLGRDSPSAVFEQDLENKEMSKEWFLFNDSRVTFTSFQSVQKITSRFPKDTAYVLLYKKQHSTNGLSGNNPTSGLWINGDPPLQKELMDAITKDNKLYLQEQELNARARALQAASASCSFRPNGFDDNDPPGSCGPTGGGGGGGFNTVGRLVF
In short: as §1

[4] = target: T3, USP39 (UniProt Q53GS9)
T3 sequence (whole entry): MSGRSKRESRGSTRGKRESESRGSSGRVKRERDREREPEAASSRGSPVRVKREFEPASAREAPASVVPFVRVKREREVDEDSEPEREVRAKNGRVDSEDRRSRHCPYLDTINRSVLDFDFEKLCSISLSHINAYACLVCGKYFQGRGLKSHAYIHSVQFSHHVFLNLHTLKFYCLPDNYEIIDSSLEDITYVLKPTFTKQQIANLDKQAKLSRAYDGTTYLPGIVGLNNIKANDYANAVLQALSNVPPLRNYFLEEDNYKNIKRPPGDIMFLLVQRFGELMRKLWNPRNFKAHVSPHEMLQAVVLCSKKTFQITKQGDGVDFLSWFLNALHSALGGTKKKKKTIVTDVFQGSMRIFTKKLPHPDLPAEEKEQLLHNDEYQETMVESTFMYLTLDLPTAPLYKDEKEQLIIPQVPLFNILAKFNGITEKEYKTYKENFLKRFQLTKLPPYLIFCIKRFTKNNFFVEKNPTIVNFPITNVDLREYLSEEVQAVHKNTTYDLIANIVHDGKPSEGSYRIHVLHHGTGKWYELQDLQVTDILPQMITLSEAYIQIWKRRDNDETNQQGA
In short: as §1

[5] = target: T4, USP4 (UniProt Q13107)
T4 sequence (whole entry): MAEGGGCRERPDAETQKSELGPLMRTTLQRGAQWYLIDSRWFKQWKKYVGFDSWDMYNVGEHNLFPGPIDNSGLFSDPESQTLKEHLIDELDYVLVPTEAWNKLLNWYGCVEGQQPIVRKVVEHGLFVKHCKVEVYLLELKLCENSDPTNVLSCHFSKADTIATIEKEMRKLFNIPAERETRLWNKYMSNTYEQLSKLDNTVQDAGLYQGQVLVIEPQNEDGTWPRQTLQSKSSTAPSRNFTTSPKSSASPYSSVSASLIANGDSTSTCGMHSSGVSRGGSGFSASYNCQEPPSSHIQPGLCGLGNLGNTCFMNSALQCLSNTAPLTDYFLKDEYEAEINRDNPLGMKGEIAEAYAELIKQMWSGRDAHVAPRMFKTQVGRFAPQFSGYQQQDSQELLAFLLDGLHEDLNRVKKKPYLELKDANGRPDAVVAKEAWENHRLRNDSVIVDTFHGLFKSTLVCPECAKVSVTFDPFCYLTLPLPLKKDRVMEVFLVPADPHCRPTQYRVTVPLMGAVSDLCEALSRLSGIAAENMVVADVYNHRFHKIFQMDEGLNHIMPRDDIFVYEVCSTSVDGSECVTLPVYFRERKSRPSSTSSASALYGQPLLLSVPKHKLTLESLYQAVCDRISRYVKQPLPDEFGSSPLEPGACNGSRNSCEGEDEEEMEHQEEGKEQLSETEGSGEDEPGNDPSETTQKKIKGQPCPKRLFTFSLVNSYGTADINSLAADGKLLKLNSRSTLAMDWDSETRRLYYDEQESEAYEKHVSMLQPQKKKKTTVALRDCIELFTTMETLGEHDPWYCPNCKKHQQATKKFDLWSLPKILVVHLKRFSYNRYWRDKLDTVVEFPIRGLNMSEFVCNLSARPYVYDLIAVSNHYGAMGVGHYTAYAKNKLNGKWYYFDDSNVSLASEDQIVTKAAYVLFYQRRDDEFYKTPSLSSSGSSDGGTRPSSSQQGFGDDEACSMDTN
In short: as §1

Measured: log2 ratio of Biotin-Ahx-Ub-VS probe labelling

Cl.O=C(CCl)N1CCC(Cc2nccs2)C1 (stereo not given)
inactive: [1] 0.132 | [2] -0.0197 | [3] 0.0569 | [4] 0.0712 | [5] -0.165
